In PubChem BioAssay (NCATS):
Inconclusive results are not listed. Entries that show only a call come without a potency. The source made the active and inactive calls. Unless noted, the call rests on the fitted dose curve; in most records, active means well fitted curve in the direction sought with a large enough effect; inconclusive means small, poorly fitted or top-dose-only effect, or another doubt; inactive means no such curve, though single readings can be large; an effect the other way counts as inactive or inconclusive.

Assays:
[1] = target: Rap guanine nucleotide exchange factor 4 (Homo sapiens) (UniProt Q8WZA2); assay: Confirmatory qHTS for antagonist of cAMP-regulated guanine nucleotide exchange factor 4 (EPAC2) (AID 1645885); further: nearly all actives have a fitted effect of over 25% in size
Rap guanine nucleotide exchange factor 4 (Homo sapiens), sequence (Q8WZA2 whole entry, looked up): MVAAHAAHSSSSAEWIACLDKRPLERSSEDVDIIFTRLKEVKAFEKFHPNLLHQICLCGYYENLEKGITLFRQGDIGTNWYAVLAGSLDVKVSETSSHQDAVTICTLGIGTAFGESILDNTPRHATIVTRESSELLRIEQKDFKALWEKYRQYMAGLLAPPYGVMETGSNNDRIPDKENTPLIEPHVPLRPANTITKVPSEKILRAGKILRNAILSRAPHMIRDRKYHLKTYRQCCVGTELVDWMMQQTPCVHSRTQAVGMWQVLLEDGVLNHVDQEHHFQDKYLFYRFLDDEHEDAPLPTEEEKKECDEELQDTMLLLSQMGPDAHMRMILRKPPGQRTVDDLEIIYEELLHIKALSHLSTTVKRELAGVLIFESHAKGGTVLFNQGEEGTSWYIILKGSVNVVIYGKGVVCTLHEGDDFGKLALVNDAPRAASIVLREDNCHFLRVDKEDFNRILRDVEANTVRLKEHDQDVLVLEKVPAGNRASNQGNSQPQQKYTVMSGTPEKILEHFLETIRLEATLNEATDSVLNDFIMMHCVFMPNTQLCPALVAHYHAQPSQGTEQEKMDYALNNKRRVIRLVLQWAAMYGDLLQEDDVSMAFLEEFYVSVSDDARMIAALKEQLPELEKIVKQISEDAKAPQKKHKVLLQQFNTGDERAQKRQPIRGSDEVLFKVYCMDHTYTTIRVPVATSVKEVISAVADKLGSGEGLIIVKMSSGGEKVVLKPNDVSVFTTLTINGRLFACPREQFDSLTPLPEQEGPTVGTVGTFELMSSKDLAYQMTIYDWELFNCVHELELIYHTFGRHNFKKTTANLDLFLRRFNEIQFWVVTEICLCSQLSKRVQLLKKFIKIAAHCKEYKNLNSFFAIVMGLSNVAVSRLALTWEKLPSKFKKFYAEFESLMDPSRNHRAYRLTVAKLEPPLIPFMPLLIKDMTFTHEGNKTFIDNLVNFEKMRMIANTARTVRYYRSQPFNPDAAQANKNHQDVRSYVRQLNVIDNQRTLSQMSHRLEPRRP

[2] = target: Calcium and integrin-binding protein 1 (Homo sapiens) (UniProt Q99828); assay: Primary qHTS for Identification of Calcium Integrin Binding Protein 1 (CIB1) Competitor (AID 1508620);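 further: GST tagged CIB1 binding a fluorescein labelled alphaIIb integrin peptide tracer; top concentration of the series differs between compounds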
Calcium and integrin-binding protein 1 (Homo sapiens), sequence (Q99828 whole entry, looked up): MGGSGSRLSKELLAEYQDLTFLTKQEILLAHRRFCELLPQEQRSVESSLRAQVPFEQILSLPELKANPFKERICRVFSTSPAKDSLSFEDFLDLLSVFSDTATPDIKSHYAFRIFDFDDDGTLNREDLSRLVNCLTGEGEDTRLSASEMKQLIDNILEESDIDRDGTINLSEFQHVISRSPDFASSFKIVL
How it was run: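 CIB1-GST (1 uM final) and compound incubated 15 min at room temperature before adding FITC-alphaIIb peptide tracer (100 nM final). Competition for binding read by fluorescence polarization (ex 480, em 540) after another 15 min at room temperature.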

[3] = target: Cytochrome P450 2C19 (Homo sapiens) (UniProt P33261); assay: qHTS Assay for Inhibitors and Substrates of Cytochrome P450 2C19 (AID 899); further: potency means the concentration at half of the fitted maximal effect; nearly all actives have a fitted effect of over 60% in size
Cytochrome P450 2C19 (Homo sapiens), sequence (P33261 whole entry, looked up): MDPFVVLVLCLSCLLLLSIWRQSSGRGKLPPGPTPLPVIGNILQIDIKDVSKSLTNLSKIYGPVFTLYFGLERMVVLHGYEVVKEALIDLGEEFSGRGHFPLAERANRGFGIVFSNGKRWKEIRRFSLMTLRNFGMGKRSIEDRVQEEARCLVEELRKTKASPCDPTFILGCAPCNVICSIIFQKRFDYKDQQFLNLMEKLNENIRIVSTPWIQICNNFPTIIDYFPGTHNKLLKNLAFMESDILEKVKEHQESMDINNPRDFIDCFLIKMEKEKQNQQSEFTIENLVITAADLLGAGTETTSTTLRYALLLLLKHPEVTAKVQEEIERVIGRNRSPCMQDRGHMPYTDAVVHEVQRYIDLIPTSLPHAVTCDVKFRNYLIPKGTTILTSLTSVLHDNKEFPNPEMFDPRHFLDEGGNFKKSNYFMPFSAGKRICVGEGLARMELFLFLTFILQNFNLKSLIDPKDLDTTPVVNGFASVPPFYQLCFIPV
How it was run: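 Luminescence readout of luciferin formed from 10uM Luciferin-H EGE (KM level) by 5 nM CYP2C19 in 50mM KPO4. 60 min NADPH-driven reaction at 37C after 10 min compound preincubation; data scaled to 57uM ketoconazole inhibition.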

[4] = target: Pyruvate kinase PKM (Homo sapiens) (UniProt P14618); assay: qHTS Assay for Inhibitors of Human Muscle Pyruvate Kinase (AID 958); details: purified human PKM enzyme activity
Pyruvate kinase PKM (Homo sapiens), sequence (P14618 whole entry, looked up): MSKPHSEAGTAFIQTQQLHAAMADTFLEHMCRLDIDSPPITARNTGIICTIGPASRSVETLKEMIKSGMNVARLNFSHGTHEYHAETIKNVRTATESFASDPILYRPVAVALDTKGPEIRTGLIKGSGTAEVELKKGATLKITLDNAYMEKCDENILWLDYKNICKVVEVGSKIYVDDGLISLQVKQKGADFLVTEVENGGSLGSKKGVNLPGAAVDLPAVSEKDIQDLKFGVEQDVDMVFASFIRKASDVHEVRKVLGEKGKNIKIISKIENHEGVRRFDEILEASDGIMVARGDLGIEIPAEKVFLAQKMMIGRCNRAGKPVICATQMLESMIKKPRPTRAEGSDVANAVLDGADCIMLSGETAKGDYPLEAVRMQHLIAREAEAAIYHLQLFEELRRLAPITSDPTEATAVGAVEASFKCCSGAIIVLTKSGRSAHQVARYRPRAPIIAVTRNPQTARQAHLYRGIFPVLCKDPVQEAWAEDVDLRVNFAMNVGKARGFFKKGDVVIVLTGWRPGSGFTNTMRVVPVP
How it was run: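 ATP production by PKM2 detected via luciferase luminescence after 1 h room-temperature reaction (0.1 nM enzyme, PEP at Km 0.5 mM, ADP 0.1 mM, pH 7.2 imidazole buffer). Inhibition scaled to no-enzyme control; activation referenced to 0.3 nM enzyme wells.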

[5] = target: Pyruvate kinase (Leishmania mexicana) (UniProt Q27686); assay: qHTS Validation Assay for Activators of Leishmania Mexicana Pyruvate Kinase (AID 959)
Pyruvate kinase (Leishmania mexicana), sequence (Q27686 2-499 E452W): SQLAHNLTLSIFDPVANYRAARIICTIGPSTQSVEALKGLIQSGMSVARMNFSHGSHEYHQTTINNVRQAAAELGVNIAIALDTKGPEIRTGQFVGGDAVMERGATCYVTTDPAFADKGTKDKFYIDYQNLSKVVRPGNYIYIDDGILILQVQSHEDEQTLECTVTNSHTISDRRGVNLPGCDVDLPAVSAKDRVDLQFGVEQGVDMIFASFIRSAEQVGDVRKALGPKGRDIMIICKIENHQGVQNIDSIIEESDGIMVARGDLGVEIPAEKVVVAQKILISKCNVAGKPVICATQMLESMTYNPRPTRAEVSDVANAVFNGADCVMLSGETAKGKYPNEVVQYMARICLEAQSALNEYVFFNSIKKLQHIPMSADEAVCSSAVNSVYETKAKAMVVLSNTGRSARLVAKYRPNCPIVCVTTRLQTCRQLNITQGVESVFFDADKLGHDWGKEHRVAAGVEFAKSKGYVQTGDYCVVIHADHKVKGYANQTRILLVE
How it was run: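 Purified LmPYK (E451W mutant, 0.2 nM) was incubated 1 h at room temperature with 0.5 mM PEP and 0.1 mM ADP in 50 mM imidazole pH 7.2, 50 mM KCl, 7 mM MgCl2; ATP formed was read by PKLight luminescence, normalized to DMSO wells.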

[6] = qHTS Assay for Identification of Small Molecule Antagonists for NFkB Signaling Pathway (AID 895; active means well fitted inhibition curve with a large enough effect in the signal ratio, with a control signal flat, not every such curve was filed as active; the % refers to the signal ratio)
How it was run: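 Beta-lactamase reporter read-out (460 and 530 nm emission ratio, 405 nm excitation, 2 hrs substrate loading RT) after 5 hr stimulation with 10 pM TNF alpha in compound-treated NFkB-bla ME-180 cells in low-serum medium.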

With `C[C@@]12C(=O)OC(=O)[C@@]1(C)[C@@H]1CC[C@@H]2O1` as the compound, how does the Potency [1] read?
The Potency was “inactive”.

For `Cc1ccc(NS(=O)(=O)c2cc3c(cc2F)NC(=O)CC3)cc1Cl`, which outcome [2] is on record?
The outcome was “inactive”.

With `Cc1cccc(/C=C\c2ccccc2)n1` as the compound, how does the Potency [3] read?
The Potency was 0.501 µM (active).

What about the Potency [4] of the same compound?
The Potency was 15.8 µM (active).

What about the Potency [5] of the same compound?
Its Potency is “inactive”.

Which Potency [6] does the source give for `NS(=O)(=O)c1cc2c(cc1Cl)N[C@@H]([C@@H]1C[C@@H]3C=C[C@H]1C3)NS2(=O)=O` here?
Its Potency is “inactive”.
